PAX8 reporter: inhibitors of PAX8-driven TPO luciferase reporter, primary screen, RMG-I cells, single concentration; inhibition, % at 12.6 µM; SteadyGlo, 24 h; 360,000 tested, 1.2% active;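 active means mean replicate inhibition at least 60% with every replicate also reaching 60%; inconclusive means only one of the two criteria is met; inactive means mean below 60% and not all replicates reaching 60%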;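 further: luciferase light reporting Pax8 driven TPO promoter activity; plate controls were median of neutral control wells for no effect and mitoxantrone controls for full effect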
LMP1 NFkB inh: EBV LMP1-driven NF-kappaB luciferase reporter inhibitors, primary screen, cell-based, luminescence, single point | 350,000 tested, 0.69% active | AID 504558, 2011 | LMP1-induced NF-kappaB luciferase reporter cells | inhibition, % at 12.5 µM; in the data active means inhibition above about 41%; inconclusive means no clear call, values can overlap the other calls;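 further: 0% = neutral control wells and 100% = reference inhibitor control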
Shn3 3UTR inh: reduction of Shn3 3'UTR firefly luciferase signal, primary screen, Schnurri-3 inhibitor project, cell-based, Clone20 osteoblasts, set 2; Clone20 osteoblast Shn3 3'UTR firefly luciferase, 24 h; inhibition, % at 12.5 µM; 360,000 tested, 0.52% active;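 active means mean inhibition of at least 75% with every replicate also reaching 75%; inconclusive means mean inhibition at least 75% but some replicate below; inactive means mean inhibition below 75%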;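 further: 0% = median of neutral control wells and 100% = pilot-screen positive control compound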
HIF-2a block: HIF-2a reporter inhibitors, primary screen, luminescence, 786-0 RCC cells; 786-0 RCC cells HIF-2a reporter, luciferase luminescence, overnight; inhibition, % at 18.8 µM; 360,000 tested, 0.72% active; AID 624352, 2012;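 active means inhibition of the luminescence signal of 40% or more relative to plate controls, in a single-dose primary screen at 18.75 µM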
Peg3 prom inh: Peg3 promoter-driven luciferase inhibitors, primary screen, cell-based, HeLa, luciferase luminescence; HeLa PEG-Prom luciferase reporter, overnight; inhibition, % at 20 µM; 360,000 tested, 1.7% active; AID 588405, 2011;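 active means inhibition of at least 50% at 20 µM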
TRPM1 prom inh: inhibitors of MITF-dependent TRPM1 promoter reporter, primary screen, cell-based, SK-MEL-5, single point, luciferase | SK-MEL-5 TRPM1 promoter luciferase, 24 h | inhibition, % at 12.5 µM | 330,000 tested, 0.83% active | AID 488899, 2010;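 active means mean inhibition across replicates of 60% or more, whatever share of single replicates reaches that level; inconclusive means some that reach 60%, reason not given; inactive means mean inhibition across replicates below 60%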
Mdm2-MdmX confirm: retested Mdm2-MdmX interaction blockers, confirmation, cell-based, luminescence, single concentration, set 2; shares compounds with HIF-2a block; inhibition, % at 8 µM; 740 tested, 99% active; SaOS-2 split-luciferase Mdm2/MdmX complementation;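 active means mean inhibition of the luminescence signal across two replicates at or above 26 percent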
HIF-2a conf: HIF-2a reporter inhibitor retest, confirmation, luminescence, 786-0 RCC cells; 1,800 tested, 56% active; shares compounds with HIF-2a block; inhibition, % at 18.8 µM; HIF-2a luciferase reporter luminescence, overnight;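 active means mean inhibition across four replicates of at least 40 percent at the single tested concentration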
HIF-1a counter: HIF-1a luciferase reporter signal reduction – MiaPaCa-2 cells, single concentration, counter-screen for HIF-2a inhibitor project, confirmation; shares compounds with HIF-2a block; MiaPaCa-2 HIF-1a luciferase reporter, desferoxamine, overnight; inhibition, % at 18.8 µM; 1,800 tested, 72% active;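 active means mean inhibition of the reporter signal across four replicates at the single tested dose of 50% or more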
Active calls of the source: *; ? = inconclusive; · = no result shown. This is a sample that favours compounds with a hit; in the whole collection about 2.8% have one here.

SMILES	PAX8 reporter	LMP1 NFkB inh	Shn3 3UTR inh	HIF-2a block	Peg3 prom inh	TRPM1 prom inh	Mdm2-MdmX confirm	HIF-2a conf	HIF-1a counter
COC1OC(COC(=O)c2ccccc2)C(OC(=O)c2ccccc2)C1OC(=O)c1ccccc1 (stereo not given)	24.7	-6.4	21.5	27.1	18.8	11.6	·	·	·
Cc1noc(C)c1NC(=O)N(C)C[C@@H]1OCCCC[C@@H](C)Oc2ccc(NS(=O)(=O)c3cn(C)cn3)cc2C(=O)N([C@H](C)CO)C[C@H]1C	-6.5	·	·	·	·	·	·	·	·
OC[C@@H]1[C@H](c2ccccc2)C2(CN(CCC(F)(F)F)C2)N1Cc1cccnc1	-2.2	·	·	·	·	·	·	·	·
COc1cc(OC)cc(-c2cc3nc(C)c(CCC(=O)O)c(C)n3n2)c1	55.9	52.7*	78.5	81.6*	31.9	·	·	89.7*	85.7*
Cc1noc(C)c1NC(=O)Nc1ccc2c(c1)CC(=O)N([C@@H](C)CO)C[C@H](C)[C@H](CN(C)C(=O)Nc1c(C)noc1C)O2	-23.6	·	·	·	·	·	·	·	·
Cn1nnnc1Sc1ncnc2scc(-c3cc4ccccc4o3)c12	89.9*	62.4*	62.3	97.0*	100.3*	100.3*	103.2*	96.2*	107.1*
CCOC(=O)c1ccc(Nc2nc(N)c3cc(OC)c(OC)cc3n2)cc1	·	7.4	6.3	-44.1	47.4	22.9	61.2*	·	·
NS(=O)(=O)c1ccc(Sc2nc3ccccc3s2)c([N+](=O)[O-])c1	77.8*	70.3*	·	15.8	36.6	-7.8	97.0*	·	·
COc1ccc(C(C(=O)NC2CCCC2)n2c(CSCCOc3ccccc3)nc3ccccc32)cc1 (stereo not given)	-9.9	·	·	43.1*	·	·	·	74.4*	62.8*
O=C(C[C@H]1CC[C@H]2[C@@H](COC[C@H](O)CN2C(=O)Nc2ccccc2)O1)NCc1ccccc1F	-4.6	·	·	·	·	·	·	·	·
CCC[C@@H](CNC)NC[C@H](Cc1ccccc1)NCCCCc1ccccc1	26.3	-12.3	49.3	-2.3	99.2*	93.6*	103.2*	·	·
O=C(CCl)Nc1cccc(S(=O)(=O)N2CCCCCC2)c1	5.3	-36.1	-7.2	46.4*	72.5*	75.4*	·	3.5	67.2*
COc1ccc(NC(=O)c2cc(CC(C)C)nc3ccccc23)cc1	56.0	2.3	31.3	12.3	6.9	2.8	98.0*	·	·
O=C1CNC[C@@H]2[C@H](c3ccc(C#CC4CCCC4)cc3)[C@@H](CO)N12	-18.2	·	·	·	·	·	·	·	·
COC(=O)CSc1cccc2c1C(=O)CC2c1ccccc1 (stereo not given)	-25.5	-0.9	-14.0	21.3	-6.3	-3.8	·	·	·
C[C@@H]1CN([C@@H](C)CO)C(=O)c2cccc(NC(=O)Nc3ccc4c(c3)OCO4)c2O[C@H]1CN(C)S(=O)(=O)c1ccccc1	5.7	·	·	·	·	·	·	·	·
COCC#Cc1ccc2c(c1)O[C@H](CN(C)S(=O)(=O)c1cccc(OC)c1)[C@@H](C)CN([C@H](C)CO)S2(=O)=O	4.6	·	·	·	·	·	·	·	·
CCN1CSC(=S)N(Cc2ccc(OC)cc2)C1	12.5	-0.8	-11.1	66.7*	16.2	-7.7	·	-1.4	41.9
CC(C)(C)C1C/C(=C/c2ccccn2)C(=O)/C(=C/c2ccccn2)C1 (stereo not given)	·	86.5*	94.9*	95.8*	102.3*	101.7*	103.0*	·	·
O=C(c1ccccc1)c1nn(-c2ccc(Cl)cc2)c(=O)cc1C(F)(F)F	·	64.2*	73.9	46.3*	78.7*	24.1	103.0*	-1.7	106.8*
CC(C)NC(=O)Nc1ccc2c(c1)C(=O)N([C@@H](C)CO)C[C@@H](C)[C@H](CN(C)S(C)(=O)=O)O2	-18.3	·	·	·	·	·	·	·	·
CCOc1ccc(-n2c(C)c(C(=O)O)c3cc(OC)ccc32)cc1	-5.1	2.0	0.7	2.8	-4.1	-12.2	·	·	·
c1cncc(CNc2ncnc3ccc(-c4ccoc4)cc23)c1	-18.2	46.5*	12.5	11.1	18.6	6.8	87.0*	·	·
